In PubChem BioAssay AID652134 (The Scripps Research Institute Molecular Screening Center, 2013) one finds inhibition data, which are given here for 57 molecules.

Usually inhibition stands for the relative decrease from the control value, in per cent.

Molecules are shown by their SMILES. The whole screen tested about 2,400 compounds, of which about 2,100 (88%) were called active.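 Rule for the calls: active = inhibition above the average of every tested compound plus 3 SD (cut at about 3.8% in these data); inactive = the rest.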 The set was probably picked from earlier hits. Not all results are given here.

In this experiment the target is Nuclear receptor subfamily 0 group B member 1 (Homo sapiens) (UniProt P51843). Description: NR0B1 repressor blockers, StAR reporter readout – cell-based, luminescence, HEK293T, full-length DAX-1, SF-1 activated StAR promoter, confirmation (AID 652134).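 Note: 0% = DAX-1 cells with DMSO and 100% = no DAX-1 control cells with DMSO; active compounds raise luminescence by relieving repression of the StAR reporter.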 Particulars: HEK293T StAR-promoter luciferase reporter, SF-1/DAX-1 repression; at 6.8 µM; hits give high values. (A reporter such as luciferase makes a cellular process visible.)
Chain of Nuclear receptor subfamily 0 group B member 1 (Homo sapiens) (P51843 whole entry, looked up): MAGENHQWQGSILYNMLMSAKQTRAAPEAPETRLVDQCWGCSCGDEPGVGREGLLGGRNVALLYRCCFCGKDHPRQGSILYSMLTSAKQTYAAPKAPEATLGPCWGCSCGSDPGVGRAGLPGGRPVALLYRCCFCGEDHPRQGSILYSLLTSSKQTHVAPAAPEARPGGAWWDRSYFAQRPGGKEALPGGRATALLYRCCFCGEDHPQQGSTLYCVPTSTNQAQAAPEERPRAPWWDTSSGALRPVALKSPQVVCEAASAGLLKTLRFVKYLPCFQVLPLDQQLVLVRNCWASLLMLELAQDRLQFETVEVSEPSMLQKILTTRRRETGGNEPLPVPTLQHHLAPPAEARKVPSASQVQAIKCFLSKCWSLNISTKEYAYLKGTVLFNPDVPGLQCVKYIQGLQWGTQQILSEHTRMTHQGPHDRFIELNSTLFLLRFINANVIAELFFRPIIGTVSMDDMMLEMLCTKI
Turning to `O=C(Nc1ccc(NC(=O)c2cccs2)cn1)c1ccco1`, the inhibition was 12.9% (active).
Then `CCCOc1ccc(C(=O)NCCc2ccccc2)cc1`, with 11.2% (active).
Consider `COc1ccc2nc(SCc3ccccc3)nc(C)c2c1`, for which the inhibition was 20.3% (active).
On to `Cc1cccc(NC(=O)/C=C/c2ccc3c(c2)OCO3)n1`, for which the inhibition is 13.6% (active).
Then `C/C(=N\NC(=O)c1ccccc1F)c1ccccn1`, with -7.54% (inactive).
Regarding `c1ccc2[nH]c(-c3nc4ccccc4[nH]3)nc2c1`, the inhibition was 11.3% (active).
The result for `COc1ccc(-c2csc(Nc3ccccn3)n2)cc1` reads 12.8% (active); that for `CN1OC[C@@H]2CN[C@H](c3ccc(-c4ccccc4)cc3)C[C@@H]21`, 8.84% (active).
Consider `O=[N+]([O-])c1ccc2oc(-c3cccc(O)c3)nc2c1`, for which the inhibition is 10.7% (active).
Consider `NS(=O)(=O)c1ccc2nc(NC(=O)C3=COCCO3)sc2c1`, for which the inhibition is 9.88% (active).
Then `COc1ccc(-c2cn3ccsc3n2)cc1`, with 12.2% (active); and `COC(=O)Nc1nc2ccc(C(=O)C3CC3)cc2[nH]1`, with 17.1% (active); and `COc1ccc(-c2csc(-c3cccs3)n2)cc1OC`, with 10.7% (active).
Then `CCOC(=O)c1c(S(=O)(=O)Nc2ccc(CN3CCC(C)CC3)cc2)c(C)n(C)c1C`, with 4.2% (active).
In the case of `S=C(c1ccc(-c2ccccc2)o1)N1CCCCC1`, the inhibition was 11% (active).
In the case of `O=C(Nc1ccccc1)Nc1nc2ccccc2s1`, the inhibition was 14.6% (active).
Regarding `COc1ccc(CCNC(=O)COC(=O)Cc2ccccc2F)cc1`, the inhibition is 0.17% (inactive).
Turning to `COc1ccc(CCOC2OC(CO)C(OC(=O)/C=C/c3ccc(O)c(OC)c3)C(O[C@H]3O[C@@H](C)[C@H](O)[C@@H](O)[C@H]3O)C2O)cc1O` (some centres not stated), the inhibition was 2.5% (inactive).
The result for `CC(C)c1ccc(Nc2ncccc2C#N)cc1` reads 5.79% (active); that for `CCC(=O)Nc1ccc(-c2ccc(N3CCCCC3)nn2)cc1`, 3.57% (inactive).
`COc1cc(C2c3cc4c(cc3C(O)C3COC(=O)C23)OCO4)cc(OC)c1OC` (configuration not stated): the inhibition was 19.5% (active).
Regarding `CC(=O)Nc1cccc(-c2csc(Nc3cccc(C)n3)n2)c1`, the inhibition is 10.7% (active).
Then `O=C(Nc1ncccc1O)c1ccc(C(=O)c2ccccc2)cc1`, with 51.3% (active).
Turning to `O=C(NC(=S)Nc1ccc(Cl)cc1Cl)C1CC1`, the inhibition was 5.19% (active).
`Cc1nc(NC(=O)c2ccc3c(c2)OCCO3)ccc1Br`: the inhibition is 12.1% (active).
Regarding `COC(=O)c1sc(NC(=O)c2ccc(OC)cc2OC)nc1C`, the inhibition was 13.9% (active).
Regarding `Cc1ccccc1OCC(=O)Nc1ccc2c(c1)ncn2C`, the inhibition was 8.73% (active).
For the molecule `CC(Oc1ccccc1[N+](=O)[O-])C(=O)N/N=C/c1ccoc1` (configuration not stated), the inhibition is 1.13% (inactive).
Consider `CC[C@]1(O)C[C@@H]2CN(CCc3c([nH]c4ccccc34)[C@@](C(=O)OC)(c3cc4c(cc3OC)N(C)[C@H]3[C@@](O)(C(=O)OC)[C@H](OC(C)=O)[C@]5(CC)C=CCN6CC[C@]43[C@@H]65)C2)C1`, for which the inhibition is 19.4% (active).
The result for `O=C(NCCc1c[nH]c2ccccc12)c1cc2ccccc2oc1=O` reads 10.1% (active).
Then `Nc1ccc(C(=O)Nc2ccccc2N)cc1`, with 94.3% (active); and `CC1CCN(C(=O)COC(=O)c2cc(=O)[nH]c3ccccc23)CC1`, with 9.14% (active).
Consider `Cc1csc(SCC(=O)Nc2sccc2C#N)n1`, for which the inhibition was 16.1% (active).
With `CCN(c1ccccc1)S(=O)(=O)c1ccc(OCC(=O)N2CCCC2)cc1`, the inhibition was 0.88% (inactive).
Then `O=C(NCC1(N2CCCCC2)CCCCC1)c1ccc(NS(=O)(=O)c2ccc(F)cc2)cc1`, with 9.71% (active).
In the case of `Cc1cc(OCc2cc(C(=O)NCc3cc(C(C)C)no3)no2)cc(C)c1Cl`, the inhibition is 6.04% (active).
Then `O=c1c2c(nc3n1CCCCC3)sc1c(O)cccc12`, with 16.3% (active); and `COc1ccccc1CCC(=O)OCC(=O)N1CCN(S(=O)(=O)c2ccc(C)cc2C)CC1`, with 1.66% (inactive).
On to `Brc1ccc2nc(N3CCCC3)sc2c1`, for which the inhibition is 7.35% (active).
For the molecule `CC(C)c1ccc(Nc2nnc(SCC(=O)c3nnc(-c4ccccc4)o3)s2)cc1`, the inhibition was 7.92% (active).
Then `CN1CCN(C(=O)c2ccc(-c3ccc(Br)cc3)o2)CC1`, with 6.02% (active).
Then `CC1CCN(CCCNC(=O)CN2C(=O)CSc3ccc(S(=O)(=O)N4CCCCC4)cc32)CC1`, with 2.3% (inactive).
The result for `Cc1cc(C(=O)NCCc2ccc(Cl)cc2)c(C)o1` reads 3.8% (active).
As for `Cc1ccc(S(=O)Cc2ccc(C(=O)N3CCN(C4CCCCC4)CC3)o2)cc1` (configuration not stated), the inhibition is 5.33% (active).
The result for `CCCc1cc(C(=O)Nc2ccc(C(=O)OC)cc2)cs1` reads 3.03% (inactive).
Then `Cc1ccc(C(=O)NNC(=O)c2ccc3c(c2)OCCO3)cc1`, with 3.83% (active); and `CCc1ccc(NC(=O)N2CCc3ccccc3C2)cc1`, with 5.01% (active); and `Cc1sc(NC(=O)c2ccc3ncsc3c2)c(C(N)=O)c1C`, with 14.4% (active).
`O=C(Nc1ccccc1)c1ccc2c(c1)OCCCO2`: the inhibition is 15.6% (active).
Then `O=C(Nc1ccc2c(c1)CCC2)c1ccc(Br)s1`, with 15.1% (active); and `COc1cc(OC)c(C(=O)NNC(=O)c2ccc(NS(=O)(=O)c3cccs3)cc2)cc1OC`, with 1.04% (inactive).
The result for `Cc1cc(N)n2nc(-c3ccc(C(C)(C)C)cc3)cc2n1` reads 13.7% (active); that for `Fc1ccc2cnc(-c3ccccc3)cc2c1`, 6.65% (active).
In the case of `O=C(c1cnn(-c2ccc(Cl)cc2)c1)c1ccccc1O`, the inhibition is 11.7% (active).
The result for `CN(C(=O)c1cc2c(=O)n3ccccc3nc2s1)C1CCCCC1` reads 9.28% (active).
Then `CCc1ccc2oc(-c3ccc(N)cc3)nc2c1`, with 12.2% (active); and `O=C(Nc1ncccc1O)c1ccc(S(=O)(=O)N2CCCC2)cc1`, with 10.3% (active).
